# From PubChem BioAssay (NCATS)
# Inconclusive results are not listed. Active and inactive are the calls of the source. The call rests on the fitted dose curve; in most records, active means well fitted inhibition curve with a large enough effect; inconclusive means small, poorly fitted or top-dose-only effect; inactive means flat fitted curve, though single readings scatter. Bridge positions count the residues as written; N and C are the ends. Square brackets hold non-standard residues; d marks the D form. Peptide text beside a SMILES is read from it. * marks the point of attachment. Ileψ(thiazoline)Cys = CC[C@H](C)[C@H](N)C1=N[C@H](C(=O)*)CS1; d(aIle) = CC[C@H](C)[C@@H](N)C(=O)O; dOrn = NCCC[C@@H](N)C(=O)O
# System: CP265
# Experiment: qHTS profiling for inhibitors of Plasmodium falciparum proliferation (AID 504749); further: nearly all actives have a fitted effect of over 60% in size;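 on activity, negative = inhibition: 0% = DMSO vehicle and full inhibition = artemisinin control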
# Conditions: P. falciparum in erythrocytes, SYBR Green DNA, 72 h; series mostly up to 12.8 µM; activity, negative = inhibition: at the top concentration
# In short: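 Readout was DNA-dye fluorescence from lysed cultures, ex 485/em 535 nm. Parasitized red cells had grown 72 h with compound; data scaled between 0.29 uM artemisinin and DMSO wells and corrected using vehicle-only plates.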
# Potency means the concentration at half of the fitted maximal effect.
SMILES,"activity, negative = inhibition",Potency
CN(C/C=C\c1ccccc1)Cc1cccc2ccccc12,-4.1% [at 28.7 µM] (inactive),–
C[C@H](C(=O)O)c1cccc(Oc2ccccc2)c1,-17.3% (inactive),–
CC1(C)[C@@H](OC(=O)CCC(=O)O)CC[C@@]2(C)[C@H]1CC[C@@]1(C)[C@H]2C(=O)C=C2[C@H]3C[C@](C)(C(=O)O)CC[C@]3(C)CC[C@@]21C,-3.49% (inactive),–
CCOC(=O)O[C@@H](C)OC(=O)[C@@H]1N2C(=O)[C@@H](NC(=O)[C@@H](N)c3ccccc3)[C@H]2SC1(C)C,2.44% (inactive),–
Cc1ccsc1/C=C\C1=NCCCN1C,3.99% (inactive),–
C#C[C@]1(O)CC[C@@H]2[C@H]3CCC4=CCCC[C@@H]4[C@@H]3CC[C@@]21C,-0.379% (inactive),–
CC[C@H](C)[C@H](N)C1=N[C@H](C(=O)N[C@@H](CC(C)C)C(=O)N[C@@H](CCC(=O)O)C(=O)N[C@@H](C(=O)N[C@H]2CCCCNC(=O)[C@@H](CC(N)=O)NC(=O)[C@@H](CC(=O)O)NC(=O)[C@@H](Cc3cnc[nH]3)NC(=O)[C@@H](Cc3ccccc3)NC(=O)[C@@H]([C@@H](C)CC)NC(=O)[C@@H](CCCN)NC2=O)[C@@H](C)CC)CS1 ({Ileψ(thiazoline)Cys}-LE[d(aIle)]K[dOrn][d(aIle)][dF][dH][dD][dN]; lactam 4-C),2.73% (inactive),–
O=C(O)COCCN1CCN([C@@H](c2ccccc2)c2ccc(Cl)cc2)CC1,-22% (inactive),–
CCN(CC)CCOC(=O)[C@@H](Cc1cccc2ccccc12)C[C@@H]1CCCO1,-25.7% (inactive),–
Clc1ccc([C@H](Cn2ccnc2)OCc2c(Cl)cccc2Cl)c(Cl)c1,–,3.16 µM (active)
CC[C@H](CO)NCCN[C@@H](CC)CO,-2.81% (inactive),–
